HepG2 viability: kills HepG2 cells in TGF-b inhibitor counter-screen; HepG2 CAGA-GFP viability, ATP luminescence, 18 h; Potency, µM (doses to about 46.1 µM), actives largely listed as cytotoxic; 410,000 compounds, 0.76% hits; AID 588856
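CellTiter-Glo luminescence gave cytotoxicity after 18 hours at 37 degrees C. The cells were HepG2 CAGA-GFP in 1% FBS DMEM, stimulated with 500 pg/mL TGF-beta after compound addition. %Activity was normalised to no-cell wells (complete cell-killing) and DMSO (no toxicity), and curves were fitted and classified.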
ATXN viability: reduces viability in counter-screen for ATXN expression inhibitors; S2 cells (HEK-293 line with an ATXN2-luciferase reporter) viability, CellTiter-Fluor protease fluorescence, 24 h; Potency, µM (titrated, usually from 56.7 µM), usual class: cytotoxic; 400,000 compounds, 0.49% hits; AID 651635; note: nearly all actives have a fitted effect of over 40% in size
TDP1 cell CPT: growth inhibition of DT40 Tdp1-/-;hTDP1 cells with camptothecin (screen for TDP1 inhibitors) | AID 686979 | Potency, µM (top dose mostly 46.2 µM), hits mostly inhibitors | 420,000 compounds, 12% hits | chicken DT40 Tdp1-/-;hTDP1 cells + 20 nM CPT, ATP luminescence, 48 h; note: nearly all actives have a fitted effect of over 55% in size
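Cell growth measured by CellTiter-Glo luminescence after a minimum 48 h, 37 C compound exposure with 20 nM CPT in Tdp1-knockout DT40 cells stably expressing hTDP1, seeded 400/well; qHTS titration format.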
TGFb SMAD3 inh: inhibitors of TGF-b signaling; HepG2 CAGA-GFP TGF-b/SMAD3 reporter, GFP fluorescence, 18 h; TGF-beta stimulated, 500 pg/mL final; AID 588855; Potency, µM (top dose mostly 46.1 µM), most hits filed as inhibitors; 410,000 compounds, 1.2% hits; note: nearly all actives have a fitted effect of over 65% in size
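Cell-based qHTS in HEPG2 carrying a CAGA-GFP Smad reporter; compounds added before 500 pg/mL final TGF-beta, 18 h incubation at 37 degrees C, GFP fluorescence quantified per cell by imaging cytometry.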
ATXN2 expr inh: inhibitors of ATXN2 expression; HEK-293 ATXN2-luciferase reporter, luminescence, 24 h; Potency, µM (series often up to 57 µM), hits mostly inhibitors; 360,000 compounds, 0.72% hits; note: nearly all actives have a fitted effect of over 55% in size
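ATXN2-luciferase reporter cells (luciferase flanked by upstream and downstream ATXN2 gene portions) were treated 24 h at 37 °C with compounds at up to 57 uM. SteadyGlo luminescence gave expression; GF-AFC fluorescence gave viability.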
TDP1 cell noCPT: qHTS for Inhibitors of human tyrosyl-DNA phosphodiesterase 1 (TDP1): qHTS in cells in absence of CPT | DT40 Tdp1-/- hTDP1 cells, no CPT, ATP luminescence, 48 h | Potency, µM (doses to about 46.2 µM), hits mostly inhibitors | 420,000 compounds, 15% hits; note: nearly all actives have a fitted effect of over 55% in size
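Compound effects on proliferation are scored in DT40 Tdp1-/-;hTDP1 cells in the absence of CPT. ATP levels (CellTiter-Glo luminescence) are recorded after a ≥48 hr, 37 °C incubation.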
Large screens that a line does not name were inactive. The list is not random: actives were taken first. Their share in the collection is about 17%. Calls come from the whole dose curve; as a rule, active = well fitted curve in the direction sought with a large enough effect; inconclusive = small, poorly fitted or top-dose-only effect, or another doubt; inactive = no such curve, though single readings can be large; an effect the other way counts as inactive or inconclusive.

CN(CCOc1ccc(Cl)cc1)CC(=O)Nc1ccc(OC(F)F)cc1	TDP1 cell CPT inconclusive, TGFb SMAD3 inh inconclusive
Cc1ccccc1N1CC(O)(c2cccs2)[N+]2=C1CCCC2 (stereo not given)	none
C=CCn1cnc2scc(-c3ccc(C)c(C)c3)c2c1=O	TDP1 cell noCPT inconclusive (no result: ATXN2 expr inh)
O=C(/C=C/c1c(F)cccc1Cl)Nc1ccncc1	TDP1 cell CPT inconclusive, TGFb SMAD3 inh inconclusive, TDP1 cell noCPT inconclusive
CC(=O)N1CCCc2cc(S(=O)(=O)N(C)CC(=O)Nc3ccc(F)c(Cl)c3)ccc21	TDP1 cell CPT 10.3µM, ATXN2 expr inh inconclusive, TDP1 cell noCPT 20.6µM
CC12CC(NC(=O)N1CCc1ccccc1)c1cc(Cl)ccc1O2 (stereo not given)	TDP1 cell CPT inconclusive, TGFb SMAD3 inh inconclusive, TDP1 cell noCPT 21µM
COC(=O)N/N=C/c1cc(Br)ccc1O	none
CC(C)C[C@H](N)c1nnc(S(=O)(=O)Cc2ccc(F)cc2)o1	TDP1 cell CPT 1.3µM, TGFb SMAD3 inh inconclusive, ATXN2 expr inh inconclusive, TDP1 cell noCPT 2.1µM (no result: ATXN viability)
COc1cccc(CSc2nc(-c3ccccc3F)nc3c2Cc2c(CO)cnc(C)c2O3)c1	TDP1 cell CPT inconclusive, TDP1 cell noCPT 21µM
CCCOC(=O)c1ccc(-c2c(C)noc2-c2ccc(OC)cc2O)o1	HepG2 viability 12.6µM, TGFb SMAD3 inh 15.8µM, TDP1 cell noCPT inconclusive
O=C1CN(C(=O)COc2ccc(Cl)cc2Cl)C(c2ccccc2)c2cc(F)ccc2N1 (stereo not given)	ATXN viability inconclusive, TDP1 cell CPT 16µM, TGFb SMAD3 inh inconclusive, ATXN2 expr inh inconclusive, TDP1 cell noCPT inconclusive
Cc1nc(NCc2cnn(C)c2)sc1-c1ccn(-c2cccc(F)c2)n1	none (no result: HepG2 viability, TGFb SMAD3 inh, ATXN2 expr inh)
COc1cc(NC(=S)NCCC(c2ccccc2)c2ccccc2)cc(OC)c1	TDP1 cell CPT inconclusive, TGFb SMAD3 inh inconclusive, TDP1 cell noCPT 18µM
COc1ccc(C(=O)N2CCC3(CC2)CCN(C(c2ccccc2)c2ccccc2)CC3)cc1	none (no result: HepG2 viability, ATXN viability, TGFb SMAD3 inh, ATXN2 expr inh)
CN(C)c1cc[n+](CC(=O)Nc2ccc(Cl)cc2)cc1	TDP1 cell CPT 6.5µM, ATXN2 expr inh inconclusive, TDP1 cell noCPT 3.3µM
CCC(=O)N1CCC2(CC1)Oc1ccc(Cl)cc1C(=O)C21CC(c2ccccc2)=NO1 (stereo not given)	TDP1 cell CPT inconclusive, TDP1 cell noCPT 26µM
CSc1ccc(Cl)c(C(=O)NCCOc2cc(C(C)C)ccc2C)c1	TDP1 cell CPT 29.1µM, TDP1 cell noCPT 25.9µM
CCCCNC(=O)c1onc(CSc2ccc(Cl)cc2)c1C(=O)O	TDP1 cell CPT inconclusive, TGFb SMAD3 inh inconclusive
CCCCOC(=O)C[N+](C)(C)CCOC1CC2CCC1(C)C2(C)C (stereo not given)	TDP1 cell CPT 2.1µM, TDP1 cell noCPT 1.8µM
Cc1ccc(NC(=O)CN(C)C(=O)c2ccc(Cl)c([N+](=O)[O-])c2)cc1	TDP1 cell CPT inconclusive, TDP1 cell noCPT inconclusive
CCOc1ccccc1N(CC(=O)NC1CCCC1)C(=O)CNC(=O)c1cccs1	none
CCCN1CCC(=O)N([C@H](CSc2ccccc2)Cc2ccccc2)CC1	ATXN viability inconclusive, TDP1 cell CPT 11.2µM, TGFb SMAD3 inh inconclusive, TDP1 cell noCPT 11.2µM
COC(=O)c1ccc(NC(=O)c2cc3cc4ccc(OC)c(Cl)c4nc3s2)cc1	none
COc1ccc(NC(=S)NCCC(c2ccccc2)c2ccccc2)c(OC)c1	TDP1 cell CPT 18µM, TGFb SMAD3 inh inconclusive, TDP1 cell noCPT 16µM
Cc1ccc(S(=O)(=O)N2[C@@H](CO)CO[C@H]2CC(=O)c2ccc(F)cc2)cc1	none (no result: HepG2 viability, ATXN viability, TGFb SMAD3 inh, ATXN2 expr inh)

Screening data deposited in PubChem BioAssay by National Center for Advancing Translational Sciences (NCATS).
